Records with an inconclusive call do not appear. Active and inactive are the calls of the source. The call rests on the fitted dose curve; in most records, active means well fitted inhibition curve with a large enough effect in the signal ratio in the repeat runs (not every such curve was filed as active); inconclusive means weak or mixed curves, or effect the other way; inactive means no such curve, though single readings can be large or run the other way; the % refers to the signal ratio.
Each compound was assayed against Vitamin D3 receptor (Homo sapiens) (UniProt P11473) (assay: qHTS assay to identify small molecule antagonists of the vitamin D receptor (VDR) signaling pathway (AID 743223)). Conditions: VDR-UAS-bla HEK293T, beta-lactamase FRET ratio, 16 h; series mostly up to 61 µM; activity change, negative = inhibition: at the top concentration.
Vitamin D3 receptor (Homo sapiens), sequence (P11473 whole entry, looked up): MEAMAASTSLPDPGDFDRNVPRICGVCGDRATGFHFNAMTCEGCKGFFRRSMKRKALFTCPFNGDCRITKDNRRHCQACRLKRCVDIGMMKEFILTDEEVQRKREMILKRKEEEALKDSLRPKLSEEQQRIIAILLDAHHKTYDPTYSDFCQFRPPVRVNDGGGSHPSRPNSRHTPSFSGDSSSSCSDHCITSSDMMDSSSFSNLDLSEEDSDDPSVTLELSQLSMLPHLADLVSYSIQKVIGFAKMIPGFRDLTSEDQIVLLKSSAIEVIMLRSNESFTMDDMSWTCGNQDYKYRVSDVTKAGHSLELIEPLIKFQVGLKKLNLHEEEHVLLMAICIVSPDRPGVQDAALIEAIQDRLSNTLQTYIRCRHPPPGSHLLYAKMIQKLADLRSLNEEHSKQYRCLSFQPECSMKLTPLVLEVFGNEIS
Text: U.S. Tox21 Program National Center for Advancing Translational Sciences [NCATS] NIH Chemical Genomics Center [NCGC] U.S. Environmental Protection Agency [EPA] National Institutes of Environmental Health Sciences [NIEHS] National Toxicology Program [NTP] U.S. Food and Drug Administration [FDA] Tox21 Assay Overview: The vitamin D receptor (VDR), a member of nuclear hormone receptor superfamily, plays a critical role in calcium homeostasis and bone metabolism. It is also involved in cell differentiation and growth, and thrombogenicity.
Tox21 Assay Protocol Summary: VDR-bla cells were dispensed at 2,000 cells/5 uL of assay medium per well into black wall/clear-bottom 1536-well plates using a Multidrop Combi (Thermo Fisher Scientific, Waltham, MA) dispenser. After the assay plates were incubated at a 37C and 5% CO2 for 4 h, 23 nL of compounds dissolved in DMSO, positive controls or DMSO only was transferred to the assay plate by a Pintool station (Kalypsys, San Diego, CA), followed by addition of 1 uL of 1alpha, 25-Dihydroxy Vitamin D3 (3 nM, final concentration in the wells) using a Bioraptr Flying Reagent Dispenser (FRD) workstation (Beckman Coulter, Indianapolis, IN). The plates were incubated at 37C and 5% CO2 for 16 h, and then 1 uL of LiveBLAzerTM B/G FRET substrate was added using a Bioraptr FRD. The plates were incubated at room temperature for 2 h and fluorescence intensity was measured by an Envision plate reader (PerkinElmer, Shelton, CT).
`Cc1cc(N)c(S(=O)(=O)O)cc1Cl` was tested, and the “activity change, negative = inhibition” value was -4.49% [at 78.8 µM] (inactive).
For `COC(=O)c1cc(Cl)ccc1OC`, the “activity change, negative = inhibition” value was -0.804% (inactive).
With `CC(=O)OCC(C)OC(C)=O` (stereo not given) the “activity change, negative = inhibition” value was -1.43% (inactive).
With `CCC1OCC(COc2ccc(Oc3ccccc3)cc2)O1` (stereo not given) the “activity change, negative = inhibition” value was -3.08% (inactive).
In the case of `C=CC(=O)OCC(CO)(COCC(COC(=O)C=C)(COC(=O)C=C)COC(=O)C=C)COC(=O)C=C`, the Potency is reported as 2.72 µM (active).
`C[n+]1ccn(Cc2ccccc2)c1` was tested, and the “activity change, negative = inhibition” value was -3.01% (inactive).
In the case of `NNc1nc(-c2ccc(N)cc2)cs1`, the “activity change, negative = inhibition” value is reported as 3.37% (inactive).
In the case of `CCCCCCCCCCC=O`, the “activity change, negative = inhibition” value is reported as -13.4% [at 78.8 µM] (inactive).
In the case of `Cc1cccc2c1cc1ccc3cccc4ccc2c1c34`, the “activity change, negative = inhibition” value is reported as -2.9% [at 78.8 µM] (inactive).
For `CCCC1O[C@@H]2C[C@H]3[C@@H]4CCC5=CC(=O)C=C[C@]5(C)[C@H]4[C@@H](O)C[C@]3(C)[C@]2(C(=O)CO)O1` (stereo not given in full), the “activity change, negative = inhibition” value was 4% (inactive).
With `C/C(=C(/OCCOc1ccc(Cl)cc1)c1ccc(Cl)cc1Cl)n1ccnc1` the “activity change, negative = inhibition” value was 4.86% (inactive).
With `ON=C1CCCC1` the “activity change, negative = inhibition” value was 1.15% [at 78.8 µM] (inactive).
`O=C1c2ccccc2Cc2ccccc21` was tested, and the “activity change, negative = inhibition” value was 8.1% [at 78.8 µM] (inactive).
In the case of `c1ccc(CSCc2ccccc2)cc1`, the “activity change, negative = inhibition” value is reported as -1.44% (inactive).
`CO[Si](CCCNc1ccccc1)(OC)OC` was tested, and the “activity change, negative = inhibition” value was 1.23% (inactive).
In the case of `CCCCN1CCCC[C@H]1C(=O)Nc1c(C)cccc1C`, the “activity change, negative = inhibition” value is reported as 8.05% (inactive).
For `O=C(N/N=C/c1ccccc1O)c1ccncc1`, the Potency was 19 µM (active).
In the case of `CCCCCCCCCCCCCCCC[N+](C)(C)CCN(Cc1ccc(OC)cc1)c1ncccn1`, the Potency is reported as 21.3 µM (active).
With `N#CC1(c2ccc(F)cc2)CCC(=O)CC1` the “activity change, negative = inhibition” value was -3.89% (inactive).
For `O=C(c1ccc(O)cc1O)c1ccc(O)cc1O`, the “activity change, negative = inhibition” value was -9.97% (inactive).
With `O=C(OCC(COC(=O)c1ccccc1)(COC(=O)c1ccccc1)COC(=O)c1ccccc1)c1ccccc1` the “activity change, negative = inhibition” value was -1.21% (inactive).
In the case of `C[C@H]1[C@H]2CC[C@H]3[C@@H]4CC=C5C[C@@H](N(C)C)CC[C@]5(C)[C@H]4CC[C@]23CN1C`, the “activity change, negative = inhibition” value is reported as -11.2% (inactive).
`Nc1ccc2cc(S(=O)(=O)O)cc(O)c2c1N=Nc1ccccc1C(F)(F)F` was tested, and the “activity change, negative = inhibition” value was 6.13% (inactive).
With `CCCCCCCCOc1ccccc1C(=O)Nc1ccc(C(=O)OCC[N+](C)(CC)CC)cc1` the “activity change, negative = inhibition” value was 15.4% (inactive).
For `OCCCCCCCCCCCCBr`, the “activity change, negative = inhibition” value was -8.58% [at 78.8 µM] (inactive).
With `CCCCCCCCCCCCCCCC(=O)OC[C@H](O)[C@H]1OC(=O)C(O)=C1O` the “activity change, negative = inhibition” value was -0.717% (inactive).
In the case of `COc1ccc(-c2ccc3cc(C(=O)O)ccc3c2)cc1C12CC3CC(CC(C3)C1)C2`, the “activity change, negative = inhibition” value is reported as 11.5% (inactive).
With `CN(C/C=C/C#CC(C)(C)C)Cc1cccc2ccccc12` the “activity change, negative = inhibition” value was -6.8% (inactive).
`O=Cc1cc(O)ccc1Br` was tested, and the “activity change, negative = inhibition” value was -0.158% [at 78.8 µM] (inactive).
With `O=c1cccccc1O` the “activity change, negative = inhibition” value was -6.81% [at 78.8 µM] (inactive).
With `CCC(N)(CO)CO` the “activity change, negative = inhibition” value was 6.09% [at 78.8 µM] (inactive).
For `CCc1cc(Cc2cc(CC)c(N)c(CC)c2)cc(CC)c1N`, the “activity change, negative = inhibition” value was -9.35% (inactive).
In the case of `CN(C)CCCOC1(Cc2ccccc2)CCCCCC1`, the “activity change, negative = inhibition” value is reported as 12.5% (inactive).
With `CCOC(=O)O[C@]1(C(=O)OCCl)CC[C@H]2[C@@H]3CCC4=CC(=O)C=C[C@]4(C)[C@H]3[C@@H](O)C[C@@]21C` the “activity change, negative = inhibition” value was 12.7% (inactive).
With `NNc1nc(-c2ccccc2)cs1` the “activity change, negative = inhibition” value was -10.4% [at 78.8 µM] (inactive).
With `Cc1onc(-c2ccccc2Cl)c1C(=O)N[C@@H]1C(=O)N2[C@@H]1SC(C)(C)[C@@H]2C(=O)O` the “activity change, negative = inhibition” value was 1.96% (inactive).
`CCCCCCC[N+](CC)(CC)CCCCc1ccc(Cl)cc1` was tested, and the “activity change, negative = inhibition” value was 8.33% (inactive).
`COc1cc(/C=C/C(=O)O[C@H]2CC[C@]34C[C@]35CC[C@]3(C)[C@@H]([C@H](C)CCC=C(C)C)CC[C@@]3(C)[C@@H]5CC[C@H]4C2(C)C)ccc1O` was tested, and the “activity change, negative = inhibition” value was -0.97% (inactive).
For `CC(NN)c1ccccc1` (stereo not given), the “activity change, negative = inhibition” value was -7.49% [at 28.5 µM] (inactive).
In the case of `CC(C)(C)C(=O)OCOC(=O)[C@@H]1N2C(=O)[C@@H](NC(=O)[C@H](N)c3ccccc3)[C@H]2SC1(C)C`, the “activity change, negative = inhibition” value is reported as 1.11% (inactive).
On the % scale 0 is the no-effect control and ±100 the full control effect; potency means the concentration at half of the fitted maximal effect.
